# Data taken from PubChem BioAssay (NCI).
# Compounds without any hit were thinned out: in the full panel of roughly 83,000, 20% have a hit.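 Negative percent growth values reflect cell death: -40 means 40% of the cells present at the start died, and -100 means all died.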 Unmarked numbers belong to inactive results. The source made the active and inactive calls. Rule for the calls: active = growth percent below 10; inactive = the rest.
# Assays:
# Assay in all cases: NCI-60 one-dose screen, 48 h (100 = growth as untreated, 0 = no growth, -100 = all killed)
# Conditions in all cases: 10 µM unless noted
# SK-MEL-2 melanoma = system: SK-MEL-2 melanoma
# EKVX NSCLC = system: EKVX NSCLC
# SN12C renal = system: SN12C renal
# UO-31 renal = system: UO-31 renal
# TK-10 renal = system: TK-10 renal
# ACHN renal = system: ACHN renal
# CAKI-1 renal = system: CAKI-1 renal
# A498 renal = system: A498 renal
# CCRF-CEM leukemia = system: CCRF-CEM leukemia
# MOLT-4 leukemia = system: MOLT-4 leukemia
SMILES,growth (SK-MEL-2 melanoma) [%],growth (EKVX NSCLC) [%],growth (SN12C renal) [%],growth (UO-31 renal),growth (TK-10 renal) [%],growth (ACHN renal),growth (CAKI-1 renal) [%],growth (A498 renal),growth (CCRF-CEM leukemia),growth (MOLT-4 leukemia)
COC(=O)Nc1nc2ccc(S(=O)c3ccccc3)cc2[nH]1 (stereo not given),48.1,80,82.2,65%,92.9,86.1%,63.2,56.6%,66.9%,70.5%
CCN(CC)S(=O)(=O)c1ccc(S(=O)(=O)N2CCC[C@@H](C(=O)N3CCN(c4nc(C(C)C)no4)CC3)C2)cc1,94.6,55.1,84.9,58.6%,74.5,68.5%,58.4,6.31% (active),63.7%,61.1%
Cn1c(=O)c2nc(/C=C/c3ccccc3)c(=O)[nH]c2n(C)c1=S,109,101,104,86.9%,115,105%,92.1,97.8%,101%,103%
CCOc1ccccc1Cn1ccnc1CCc1c(Cl)c(O)cc(O)c1C(=O)OC,87.5,101,96.9,78.9%,90.4,98.3%,98.6,114%,93.6%,91.9%
COc1ccc(C/C(C)=C(/c2ccc(OCCN(C)C)cc2)c2ccc(OC(=O)NCc3ccccc3)cc2)cc1,90.5,72.2,74.2,46.4%,78.5,90.9%,67.1,85.7%,47.2%,37.3%
CSc1nc2ccccc2cc1/C=[N+](\[O-])c1ccccc1,95.5,79.5,45.2,42.8%,98,80%,80.8,102%,10.5%,22%
Cn1cc(-c2csc(-c3c[nH]c4ccc(Br)cc34)n2)c2ccnc(Cl)c21,85.4,69.1,67.5,48.8%,56.3,39.2%,66.5,51.6%,39.5%,56.4%
CS(=O)(=O)Nc1cncc(-c2ccc3ncnc(Nc4cncc(Cl)c4)c3c2)c1,67.6,96.1,84.3,77.7%,65.2,96%,94.9,70.5%,35.7%,78.4%
COc1ccc(/C=C/C(=O)c2cccc(OCCCCOc3cccc(C(=O)/C=C/c4ccc(OC)c(OC)c4)c3)c2)cc1OC,81.2,55,79.9,62%,114,77.8%,74.2,79.9%,62.7%,62.8%
CSc1oc(C)nc1[P+](c1ccccc1)(c1ccccc1)c1ccccc1,84.4,73.8,82.2,102%,88.2,97.6%,88,64.5%,51.8%,68%
CCCCn1c(=O)[nH]c(N)c([C@@H]2c3c([nH]c(=O)n(CCCC)c3=O)Oc3ccc4ccccc4c32)c1=O,89.2,84.5,81,3.72% (active),73.7,2.15% (active),51.5,101%,-15.9% (active),-8.45% (active)
Nc1cc(C(=O)NC[C@H]2CN(c3ccc(N4CCC(C(=O)O)CC4)cc3)C(=O)O2)ccc1Cl,115,95.3,98.8,80.4%,104,101%,87.7,95.8%,104%,99.4%
COc1cc(-c2nc3sccn3c2-c2ccnc(NCCNS(=O)(=O)c3ccccc3)n2)ccc1F,54.2,61.5,46.4,16.1%,57,41.1%,26.9,48.9%,30.9%,24.7%
